# Experimental data taken from PubChem BioAssay AID567 (The Scripps Research Institute Molecular Screening Center, 2006).
# Hit rate of the full screen: of about 65,000 compounds, about 370 (0.57%) were called active.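 How the source made its calls: active means activation above the screen-wide mean activation plus 3 SD (cut at about 19% in these data); inactive means the rest.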 What follows is part of a selection rich in actives, with near analogues and random picks from the rest.
# Biological target: 5-hydroxytryptamine receptor 1A (Homo sapiens) (UniProt P08908)
# Sequence (P08908 whole entry, looked up): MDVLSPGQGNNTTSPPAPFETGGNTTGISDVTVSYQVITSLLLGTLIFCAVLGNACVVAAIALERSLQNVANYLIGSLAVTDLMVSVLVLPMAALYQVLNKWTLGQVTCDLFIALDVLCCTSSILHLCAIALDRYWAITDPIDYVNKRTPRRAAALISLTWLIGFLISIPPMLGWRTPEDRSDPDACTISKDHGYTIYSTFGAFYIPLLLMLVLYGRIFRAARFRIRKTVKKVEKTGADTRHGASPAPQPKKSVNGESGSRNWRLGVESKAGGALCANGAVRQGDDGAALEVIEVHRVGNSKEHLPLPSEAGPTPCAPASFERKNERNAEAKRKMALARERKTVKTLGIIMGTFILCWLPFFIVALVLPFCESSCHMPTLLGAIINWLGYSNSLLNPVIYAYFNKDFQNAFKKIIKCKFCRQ
# Test: agonism at serotonin HTR1A receptor – cell-based, CHO, Ga15 NFAT-bla reporter, primary screen (AID 567);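 further: 0% = DMSO wells and 100% = 5-CT at EC100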
# Conditions: CHO 5-HT1a Ga15 NFAT-bla reporter, FRET ratio; at 10 µM; stronger effect = higher value; 0% basal, 100% maximal reference agonist
row,SMILES,activation
1,O=C(CN1CCN(c2ccccc2F)CC1)c1ccc2c(c1)OCO2,-1.08% (inactive)
2,COc1ccc(C)cc1NC(=O)CSc1nc(SC)ns1,-0.56% (inactive)
3,Cc1ccc(-n2nc3cc(Cl)c(NC(=O)c4ccco4)cc3n2)cc1,0.44% (inactive)
4,COC(=O)c1ccc(S(=O)(=O)c2ccc(C(=O)OC)s2)s1,2.5% (inactive)
5,CCOc1cc(C2C(C(=O)OC)=CN(C3CCCC3)C=C2C(=O)OC)cc(Br)c1O,14.4% (inactive)
6,O=C(COc1ccccc1)NCCc1nc2ccccc2[nH]1,2.44% (inactive)
7,Cn1c(C(=O)NCCN2CCc3ccccc3C2)cc2c(=O)[nH]c3ccccc3c21,-1.75% (inactive)
8,O=c1c2ccccc2oc2nc3n(c(=O)c12)CCCS3,-0.78% (inactive)
9,CCc1c(C)nc(N2CCN(Cc3ccccc3)CC2)[nH]c1=O,-1.04% (inactive)
10,CC1CCN(C(=O)Cn2cc(C(=O)c3ccco3)c3ccccc32)CC1,-0.71% (inactive)
11,COc1ccc(NC(C)=O)cc1NC(=O)CN1CCN(c2ccccn2)CC1,-1.16% (inactive)
12,COc1cccc(C2/C(=C(/O)c3ccncc3)C(=O)C(=O)N2CCCN(C)C)c1 (stereo not drawn),-2.65% (inactive)
13,COCCCn1c2nc3ccccc3nc2c2c(=O)n(Cc3ccc(Cl)cc3)c(C)nc21,1.36% (inactive)
14,Cc1ccc(Oc2ccc(N)cc2)cc1,61.2% (active)
15,CCOc1ccc2[nH]c(=O)c(C(c3nnnn3CCOC)N3CCOCC3)cc2c1 (stereo not drawn),-1.3% (inactive)
16,Cc1noc(C)c1COC(=O)Cn1c(C)nc2ccccc21,-2.62% (inactive)
17,CCC1CCCCN1C(=O)Nc1cccc(NC(=O)N2CCCCC2CC)c1 (stereo not drawn),-2.03% (inactive)
18,O=C1Nc2c(Br)cc(Br)cc2C1(O)N1CCOCC1 (stereo not drawn),0.9% (inactive)
19,O=C(C1=C(O)C(=O)N(c2ncccn2)C1c1cccs1)c1ccco1 (stereo not drawn),-1.27% (inactive)
20,O=C(c1cccs1)N1CCCC(c2nc(-c3ccc(F)cc3)no2)C1 (stereo not drawn),-1.69% (inactive)
21,CCn1c(SCC(=O)Nc2ccc3c(c2)OCCO3)nc2c(c1=O)SC(C)C2 (stereo not drawn),1.05% (inactive)

row,SMILES,activation
1,CCn1nnc(NC(=O)c2c(OC)cccc2OC)n1,0.51% (inactive)
2,CCCCC(=O)N1CC2(C)CN(C(=O)CCCC)CC(C)(C1)C2=O,-3.12% (inactive)
3,CCn1c(-c2cc(OC)ccc2OC)csc1=Nc1c(C)n(C)n(-c2ccccc2)c1=O,-3.67% (inactive)
4,CN(C)c1ccc(NC(=O)c2ccncc2)c2ccccc12,-2.38% (inactive)
5,Cc1ccc2nc(NC3=NCN(CCc4ccccc4)CN3)nc(C)c2c1,-1.7% (inactive)
6,COc1ccc(Cn2c(=O)sc3ccccc32)cc1OC,1.04% (inactive)
7,Cn1cc(S(=O)(=O)N2CCC(Cc3ccccc3)CC2)c(=O)n(C)c1=O,-1.31% (inactive)
8,c1cnn(-c2cc(N3CCOCC3)ncn2)c1,42% (active)
9,CCCOc1ccc(N2CC(C(=O)Nc3ccccn3)CC2=O)cc1 (stereo not drawn),-1.38% (inactive)
10,C=C(Br)Cn1c(CCCC)nc2ccccc21,0.52% (inactive)
11,Cc1cc(N2C(=O)c3ccc(C(=O)NCc4ccccc4)cc3C2=O)no1,-3.09% (inactive)
12,CC1CCCCN1CC(=O)NCc1ccc2c(c1)OCO2 (stereo not drawn),0.18% (inactive)
13,CCOCCCN1C(=O)CN(C2CCCCC2)C(=O)C1c1ccc(OCC)c(OC)c1 (stereo not drawn),0.91% (inactive)
14,CCCCOc1ccc(Cl)cc1CSc1nncn1N,-1.4% (inactive)
15,O=S(=O)(Nc1ccccn1)c1ccc(Oc2ccccc2)cc1,0.59% (inactive)
16,Fc1cnc(N2CCOCC2)nc1NCc1ccccc1,-1.58% (inactive)
17,CCn1c(=O)cc(OCC(=O)NCCCN2CCN(c3cccc(Cl)c3)CC2)c2ccccc21,-3.65% (inactive)
18,CN(c1nc2ccccc2n2c(-c3ccco3)nnc12)S(=O)(=O)c1ccccc1,0.58% (inactive)
19,CCc1c(C)nc2cc(-c3cccs3)[nH]n2c1=O,-3.62% (inactive)
20,CCCC(=O)Nc1ccc(C(=O)NCCCn2ccnc2)cc1,-3.99% (inactive)
21,O=C(Nc1ccc(Cl)cn1)c1cnn2cccnc12,193% (active)

row,SMILES,activation
1,CCc1ccccc1N(CC(=O)N1CCN(c2ccccc2F)CC1)S(C)(=O)=O,-1.54% (inactive)
2,CC(=O)Cc1nsc(NC(=O)c2ccc(COc3ccc(C)cc3)o2)n1,-1.31% (inactive)
3,Cc1ccc(C(=O)CS(C)(=O)=O)cc1,-5.39% (inactive)
4,CCOC(=O)C1=C(C)NC(C)=C(C(=O)OCC)C1c1ccccn1,-1.2% (inactive)
5,O=C(c1ccc(S(=O)(=O)N2CCOCC2)cc1)N1CCN(c2ccccc2)CC1,-2.91% (inactive)
6,CC1=C(C(=O)OCc2ccccc2)C(c2ccco2)n2ncnc2N1 (stereo not drawn),2.82% (inactive)
7,O=C1c2ccccc2-c2ncnc3c(N4CCOCC4)cc(N4CCOCC4)c1c23,0.99% (inactive)
8,CCCC(=O)Nc1ccccc1N1CCN(C(=O)c2ccccc2)CC1,0.59% (inactive)
9,CC(=O)c1cccc(S(=O)(=O)N2CCC(n3nnc4cc(F)ccc43)CC2)c1,1.45% (inactive)
10,N#Cc1c(N)n(CCOC(=O)c2ccc(Cl)cc2)c2nc3ccccc3nc12,27.6% (active)
11,CCOC(=O)c1c(C)[nH]c(C(=O)NCc2ccccc2OC)c1C,-0.94% (inactive)
12,CCOC(=O)Cc1csc(NC(=O)CSc2nc(C)cc(=O)[nH]2)n1,-1.16% (inactive)
13,COc1cccc2c(C)c(C(=O)O)[nH]c12,1.98% (inactive)
14,COc1cccc(OCC(O)CN2CCN(CCO)CC2)c1 (stereo not drawn),1% (inactive)
15,O=C(Nc1cc(N2CCOCC2)ncn1)NC1(C(F)(F)F)Oc2ccc(Cl)cc2O1 (stereo not drawn),-2.08% (inactive)
16,C=CCSC1=C(C#N)C(c2cc(Br)c(O)c(OC)c2)CC(=O)N1 (stereo not drawn),1.53% (inactive)
17,O=C(CCCn1c(=O)[nH]c2cc(Cl)ccc2c1=O)NCCN1CCN(c2ccccc2)CC1,-0.6% (inactive)
18,CCOc1ccc(NC(=O)Nc2cc(C)ccc2OC)cc1,-4.41% (inactive)
19,O=C(NCc1ccco1)c1ccc(CS(=O)(=O)Cc2ccc(F)cc2)o1,-3.1% (inactive)
20,CC1(C)NC(=O)N(CCOc2cccc(Oc3ccccc3)c2)C1=O,-2.31% (inactive)
21,Cc1ccc(CNC(=O)CN2CCN(Cc3ccc(Cl)cc3)C2=O)cc1,0.67% (inactive)
